Reference: PubChem BioAssay (Tox21)
Values joined by “and” are separate entries in the source; they are usually repeats but may differ in a detail not shown here. Equal values may be shown once. Results filed as inconclusive are left out. Some structures have more than one record in an assay (separate samples or runs), and their calls can disagree. Active and inactive are the calls of the source. Unless noted, calls come from the whole dose curve; as a rule, active = well fitted curve in the direction sought with a large enough effect in the repeat runs; inconclusive = weak or mixed curves; inactive = no such curve, though single readings can be large; an effect the other way counts as inactive or inconclusive.

Legend:
[1] = qHTS assay for small molecule agonists of the p53 signaling pathway (AID 651631; calls by dose curve; note: nearly all actives have a fitted effect of over 15% in size; note: potency is the fitted concentration of half-maximal effect)
In short: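 Agonist mode screen using a stably integrated beta-lactamase gene under p53 response elements in HCT-116 cells. Compound exposure lasts 16 h at 37 °C; fluorescence intensity is measured following 2 h FRET substrate loading.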

[2] = qHTS assay for small molecules that induce genotoxicity in human embryonic kidney cells expressing luciferase-tagged ATAD5 (AID 651632); note: nearly all actives have a fitted effect of over 15% in size
In short: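 Luminescent reporter readout, HEK293T ATAD5-luc line: 16 hr drug exposure (37C, 5% CO2) followed by Amplite, 30 min RT.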

[3] = qHTS assay for small molecule agonists of the p53 signaling pathway - cell viability (AID 651633; calls by dose curve; note: nearly all actives have a fitted effect of over 30% in size; note: potency is the fitted concentration of half-maximal effect)
In short: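 p53RE-bla cells, seeded at 4,000 per well and rested 5 h at 37 C/5% CO2, received compounds in DMSO for 16 h at 37 C. CellTiter-Glo was then added, and luminescence was read after 30 min at room temperature to gauge cytotoxicity.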

[4] = qHTS assay for small molecules that induce genotoxicity in human embryonic kidney cells expressing luciferase-tagged ATAD5 - cell viability (AID 651634; calls by dose curve; note: nearly all actives have a fitted effect of over 25% in size)
In short: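 Viability read: CellTiter-Fluor fluorescence, 30 min at 37C. Cells: HEK293T, luciferase-tagged ATAD5. Exposure: 15.5 hr, 37C, 5% CO2, compound or DMSO vehicle.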

[5] = qHTS assay for small molecule disruptors of the mitochondrial membrane potential - cell viability (AID 720634; calls by dose curve; note: nearly all actives have a fitted effect of over 20% in size; note: potency is the fitted concentration of half-maximal effect)
In short: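 HepG2, 1 hr compound, 37 C. ATP luminescence via CellTiter-Glo, 30 min RT, same well as m-MPI.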

[6] = qHTS assay for small molecule disruptors of the mitochondrial membrane potential (AID 720635); note: potency is the fitted concentration of half-maximal effect
In short: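 HepG2 cells (2,000/well) attached overnight at 37C, then took compound for 1 hr at 37C, 5% CO2. Mito-MPS dye was added for 30 min; fluorescence was read at 490/535 nm (monomers) and 540/590 nm (aggregates).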

[7] = qHTS assay to test for compound auto fluorescence at 590 nm (red) in HepG2 cells (AID 720674)
In short: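 Rose Bengal sodium served as the red fluorophore standard. HepG2 monolayers (overnight attachment, MEM with 10% FBS) were exposed to test compounds for 1 hr at 37 C and read at Ex 540/Em 590 nm.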

[8] = qHTS assay to test for compound auto fluorescence at 535 nm (green) in HepG2 cells (AID 720675)
[9] = qHTS assay to test for compound auto fluorescence at 460 nm (blue) in HEK293 cells (AID 720678)
In short: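 Blue-channel (Ex/Em 405/460 nm) intensity measured in HEK293 cultures after overnight compound exposure at 37C; signal expressed relative to triamterene. Cells plated 2,000 per well in 10% dialyzed FBS medium and allowed 4-5 hr to attach.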

[10] = qHTS assay to test for compound auto fluorescence at 590 nm (red) in HEK293 cells (AID 720679)
In short: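 Red-channel autofluorescence (Ex/Em 540/590 nm; Rose Bengal sodium reference) was measured after overnight 37C, 5% CO2 exposure of attached HEK293 cells, 2,000 per well in medium with 10% dialyzed FBS.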

[11] = qHTS assay to test for compound auto fluorescence at 460 nm (blue) in HEK293 cell free culture (AID 720681)
In short: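 Test compounds were pinned into cell-free culture medium (DMEM with 10% FBS) and fluorescence was read directly at Ex/Em 405/460 nm. Signals were expressed as fluorescence equivalents of triamterene, with DMSO vehicle as control.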

[12] = qHTS assay to test for compound auto fluorescence at 590 nm (red) in HEK293 cell free culture (AID 720683)
In short: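 Tox21 10K library compounds were pinned into cell-free DMEM with 10% FBS and fluorescence was read at excitation 540 nm. Activity is expressed as Rose Bengal sodium equivalency.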

[13] = qHTS assay to test for compound auto fluorescence at 460 nm (blue) in HepG2 cell free culture (AID 720685)
In short: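 Compound (23 nL) or DMSO pinned into cell-free MEM with 10% FBS; blue fluorescence read at 405/460 nm excitation/emission, expressed as auto-fluorescence equivalency to triamterene.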

[14] = qHTS assay to test for compound auto fluorescence at 535 nm (green) in HepG2 cell free culture (AID 720686)
[15] = qHTS assay to test for compound auto fluorescence at 460 nm (blue) in HepG2 cells (AID 720687)
In short: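 Cells (2,000/well in MEM with 10% FBS) attached overnight at 37 C, then were exposed to compound or DMSO for 1 hr at 37 C, 5% CO2. Fluorescence read at Ex/Em 405/460 nm, expressed as triamterene-equivalent signal.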

[16] = molecular target: Glucocorticoid receptor (Homo sapiens) (UniProt P04150); test: qHTS assay to identify small molecule agonists of the glucocorticoid receptor (GR) signaling pathway (AID 720691; active = well fitted activation curve with a large enough effect in the signal ratio in the repeat runs, not every such curve was filed as active; the % refers to the signal ratio)
Sequence of Glucocorticoid receptor (Homo sapiens) (P04150 whole entry, looked up): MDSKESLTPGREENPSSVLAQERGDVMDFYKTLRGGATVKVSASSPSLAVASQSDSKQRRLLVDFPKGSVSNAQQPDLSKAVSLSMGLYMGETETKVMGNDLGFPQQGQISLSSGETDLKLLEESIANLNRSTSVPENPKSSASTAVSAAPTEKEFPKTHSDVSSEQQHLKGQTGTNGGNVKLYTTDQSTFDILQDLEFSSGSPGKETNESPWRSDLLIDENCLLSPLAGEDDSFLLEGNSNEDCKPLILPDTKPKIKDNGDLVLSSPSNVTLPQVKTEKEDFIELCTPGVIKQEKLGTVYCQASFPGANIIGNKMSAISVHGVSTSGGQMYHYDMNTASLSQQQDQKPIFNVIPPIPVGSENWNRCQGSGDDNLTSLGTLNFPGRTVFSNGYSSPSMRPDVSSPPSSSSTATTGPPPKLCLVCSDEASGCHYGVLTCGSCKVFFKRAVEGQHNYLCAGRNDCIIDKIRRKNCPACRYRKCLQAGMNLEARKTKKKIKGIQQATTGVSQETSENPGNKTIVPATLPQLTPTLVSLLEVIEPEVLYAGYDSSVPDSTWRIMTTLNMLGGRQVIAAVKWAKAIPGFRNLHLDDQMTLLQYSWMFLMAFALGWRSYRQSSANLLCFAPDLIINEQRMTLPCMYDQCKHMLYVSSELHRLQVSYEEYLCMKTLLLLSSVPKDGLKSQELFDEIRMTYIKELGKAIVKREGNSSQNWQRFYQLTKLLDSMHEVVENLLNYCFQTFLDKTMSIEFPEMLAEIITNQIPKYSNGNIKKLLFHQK
In short: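 qHTS in GR-bla HeLa cells: 4 h settling at 37 C/5% CO2, 18 h compound incubation at 37 C, 2 h LiveBLAzer B/G FRET substrate at room temperature, fluorescence intensity measured.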

[17] = molecular target: Glucocorticoid receptor (Homo sapiens) (UniProt P04150); test: qHTS assay to identify small molecule antagonists of the glucocorticoid receptor (GR) signaling pathway (AID 720692; active = well fitted inhibition curve with a large enough effect in the signal ratio in the repeat runs, not every such curve was filed as active; the % refers to the signal ratio)
In short: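 Inhibition of glucocorticoid signalling is measured in HeLa cells with a GRE-controlled beta-lactamase reporter; cells are co-treated with compound and 5 nM dexamethasone (final) for 18 h before FRET substrate readout.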

[18] = qHTS assay to test for compound auto fluorescence at 535 nm (green) in HEK293 cells (AID 720680)
[19] = qHTS assay to test for compound auto fluorescence at 535 nm (green) in HEK293 cell free culture (AID 720682)
In short: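 No cells present: wells hold DMEM supplemented with 10% FBS, into which compound or vehicle is pinned. Green emission is then recorded (485 nm excitation, 535 nm emission) and scaled to fluorescein.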

[20] = qHTS assay to test for compound auto fluorescence at 590 nm (red) in HepG2 cell free culture (AID 720684)
In short: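 Measured in medium alone (MEM containing 10% FBS) following pintool addition of compound; emission at 590 nm with 540 nm excitation, referenced to Rose Bengal sodium.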

Measured: Potency

CCOc1cc(Oc2ccc(C(F)(F)F)cc2Cl)ccc1[N+](=O)[O-]
active: [5] 19.5 µM | [6] 17.4 µM and 24.3 µM
not listed: [18] | [19] | [20]
inactive: all other assays above

CCCCCCCCCCCOC(=O)c1ccccc1C(=O)OCCCCCCCCCCC
not listed: [8]
inactive: all other assays above

C[C@]12CCC(=O)C(O)=C1CC[C@@H]1[C@@H]2CC[C@]2(C)C(=O)CC[C@@H]12
not listed: [19]
inactive: all other assays above

CCCCNC(=O)n1c(NC(=O)OC)nc2ccccc21
active: [1] 13.6 µM and 15.4 µM
not listed: [20]
inactive: all other assays above

Nc1ccc(Cl)c(Cl)c1
not listed: [16] | [17]
inactive: all other assays above

Nc1cccnc1
not listed: [16] | [17] | [18] | [19] | [20]
inactive: all other assays above

Oc1cc(Cl)ccc1Cl
active: [6] 28.1 µM and 27.3 µM
inactive: all other assays above

CCCCN(CCCC)N=O
not listed: [20]
inactive: all other assays above

O=P(O)(O)CCCl
not listed: [16] | [17] | [19]
inactive: all other assays above

C=CCN(CC=C)C(=O)C(Cl)Cl
not listed: [20]
inactive: all other assays above

CCC(CC)Nc1c([N+](=O)[O-])cc(C)c(C)c1[N+](=O)[O-]
active: [6] 49.2 µM
not listed: [5] | [18]
inactive: all other assays above

CCOP(=S)(OCC)O/N=C(\C#N)c1ccccc1
inactive and 54.5 µM (active): [5]
not listed: [8] | [20]
inactive: all other assays above

CC(O)CCO (configuration not stated)
not listed: [5] | [6] | [8] | [16] | [17] | [18]
inactive: all other assays above

O=[N+]([O-])c1cccc2ccccc12
not listed: [6] | [16] | [17] | [18] | [19] | [20]
inactive: all other assays above

O=C(Nc1ccc(Br)cc1)c1cc(Br)cc(Br)c1O
active: [1] 8.41 µM and 1.53 µM and 12.2 µM | [3] 944 nM and 1.08 µM and 2.17 µM | [6] 1.88 µM and 543 nM and 545 nM
not listed: [4] | [8] | [17] | [18]
inactive: all other assays above
